Results on 3 compounds are retold here after PubChem BioAssay.

Usually inhibition stands for the change of the read-out against control, counted positive when it falls.

SMILES strings stand for the structures. Active and inactive are the calls of the source.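 How the source made its calls, unless noted: active means compounds lowering colon cancer cell viability after pretreatment blocking the GSK3B kinase; inactive means the rest.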

Assay [1] in a line: stimulators of insulin release from INS-1E, primary screen, cell-based, 5 mM glucose, NPC library (AID 1117329;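 active means compound raises insulin release from rat beta cells at 5 mM glucose, no numeric limit stated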). The note with it: rat INS-1E insulin secretion, at 10 µM, stronger effect = higher value.
The nature of assay [2]: growth inhibition of GSK3B-pretreated HCT116 cells – cell-based, CellTiter-Glo, 0.2 to 20 µM (AID 1117336). The note with it: HCT116 viability after GSK3B inhibitor, at 20 µM, stronger effect = higher value. (Cellular ATP, detected with luciferase, serves as a proxy for viable cell number.)
Assay [3] in a line: inhibition of endothelial tube formation, primary screen, imaging, VEGF stimulated, CD31 staining, tube area, NPC library (AID 1117340;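 active means compound that reduces growth-factor-driven endothelial tube area in a mixed cell culture, no cutoff stated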). To be noted: VEGF-stimulated ADSC/ECFC co-culture, at 10 µM, stronger effect = higher value.
Assay [4] is described as follows: glucagon-like peptide 1 release enhancers, primary assay, NCI-H716 cell line, NPC library (AID 1117341;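 active means compound raises GLP1 secretion from the human gut endocrine cells, with no numeric limit stated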). To be noted: NCI-H716 cells, at 10 µM, stronger effect = higher value.
A short description of assay [5]: HCT116 colon cancer cell growth inhibition, primary screen, CellTiter-Glo luminescence, NPC library (AID 1117342;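 active means compounds that lower survival of HCT116 colon cancer cells in the luminescence readout, no numeric limit stated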). To be noted: at 20 µM (top of the series).
The nature of assay [6]: CellTiter-Glo luminescent readout of SW480 viability loss, NPC library primary (AID 1117343;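 active means compounds that lower viability of the colon cancer cells in the luminescence readout, with no numeric limit stated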). The note with it: CellTiter-Glo luminescence; at 20 µM (top of the series).
A short description of assay [7]: decreased DLD-1 cellular survival, CellTiter-Glo luminescent readout, NPC compound collection, primary HTS (AID 1117346;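 active means compounds that lower survival of DLD-1 colon cancer cells in the luminescence readout, no cutoff given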). The note with it: DLD-1 viability, CellTiter-Glo luminescence; at 20 µM (top of the series).
The target in assay [8] is 6-phosphogluconate dehydrogenase, decarboxylating (Homo sapiens) (UniProt P52209). As to the kind of experiment: 6PGD enzyme inhibitors, primary screen, biochemical, human, recombinant enzyme, NADPH absorbance (AID 1159550;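 active means at least 20% inhibition of 6-phosphogluconate dehydrogenase activity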). To be noted: recombinant 6PGD, NADPH absorbance 341 nm; at 10 µM; stronger effect = higher value.
Assay [9] can be described thus: differential killing of epithelial or mesenchymal cells, primary screen, imaging, PC-3E GFP, TEM4-18 mCherry, co-culture (AID 1345086;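 active means compounds killing one labelled cell type while sparing the other, by normalised counts and ratio limits, not self-fluorescent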;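 on all read-outs here: cells exposed to compound for 72 h before imaging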;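 on red/green cell ratio (normalised): normalised mesenchymal count divided by normalised epithelial count so high means epithelial killing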). The note with it: imaging cell counts, at 1 µM; for red/green cell ratio (normalised): actives lie on both sides, counts scaled to control wells, 1 = unselective.
Setting [10] is: measured here: epithelial PC-3E GFP cell survival.
Setting [11] is: measured here: mesenchymal TEM4-18 mCherry cell survival.

6-phosphogluconate dehydrogenase, decarboxylating (Homo sapiens), sequence (P52209 whole entry, looked up): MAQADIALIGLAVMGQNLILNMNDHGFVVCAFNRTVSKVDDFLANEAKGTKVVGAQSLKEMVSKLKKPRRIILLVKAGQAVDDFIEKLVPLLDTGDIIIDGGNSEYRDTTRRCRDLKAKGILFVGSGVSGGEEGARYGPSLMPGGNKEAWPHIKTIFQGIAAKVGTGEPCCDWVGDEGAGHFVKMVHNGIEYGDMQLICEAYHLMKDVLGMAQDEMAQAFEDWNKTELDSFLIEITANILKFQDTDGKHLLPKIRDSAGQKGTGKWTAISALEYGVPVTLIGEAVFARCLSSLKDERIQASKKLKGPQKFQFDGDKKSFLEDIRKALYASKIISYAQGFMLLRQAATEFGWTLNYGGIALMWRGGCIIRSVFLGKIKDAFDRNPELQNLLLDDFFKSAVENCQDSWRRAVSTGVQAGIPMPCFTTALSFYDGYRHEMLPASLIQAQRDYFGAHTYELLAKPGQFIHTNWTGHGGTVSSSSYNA

For `O=C1NCC2(CCN(CCc3ccccc3)CC2)O1`, the insulin secretion stimulation in assay [1] is -0.9% (inactive). Further, in assay [2], the viability decrease was 1.6% (inactive). For the same compound, the tube area decrease in assay [3] is 18.6% (inactive). The GLP1 secretion stimulation in assay [4] is 0% (inactive). Moreover, the inhibition of viability in [5] is 8.9% (inactive). For the same compound, the values for the viability decrease (inhibition) in assay [6] and in assay [7] were 48% (inactive) and -32.8% (inactive), respectively. Besides, in assay [8], the inhibition was 13.7% (inactive). In addition, the red/green cell ratio (normalised) in [9] is 0.97 (inactive). The values for the normalised cell number in assay [9] (setting [10]) and in assay [9] (setting [11]) were 1.16 and 1.12, respectively.

In the case of `Oc1cc(O)c2c(c1)O[C@H](c1ccc(O)c(O)c1)[C@H](O)C2`, the insulin secretion stimulation in assay [1] is -0.7% (inactive). Besides, in assay [2], the viability decrease is 14.4% (inactive). In assay [3], the tube area decrease was -6.6% (inactive). The GLP1 secretion stimulation in assay [4] is -3.1% (inactive). Also, in assay [5], the inhibition of viability is 1.73% (inactive). The viability decrease (inhibition) was -72.1% (inactive) in assay [6] and -2% (inactive) in assay [7]. Also, in [8], the inhibition was -5.84% (inactive). For the same compound, the red/green cell ratio (normalised) in [9] is 0.83 (inactive). The figures for the normalised cell number in assay [9] (setting [10]) and in assay [9] (setting [11]) were 1.07 and 0.89, respectively.

As to `C[C@H](N)[C@H](O)c1cccc(O)c1`, the insulin secretion stimulation in assay [1] is -3.4% (inactive). Further, the viability decrease in assay [2] is -13.4% (inactive). Besides, in [3], the tube area decrease is 12.1% (inactive). Also, the GLP1 secretion stimulation in assay [4] was -3.4% (inactive). Moreover, in [5], the inhibition of viability is -3.1% (inactive). The viability decrease (inhibition) in [6] is 37.4% (inactive); in assay [7], 1.5% (inactive). The inhibition in assay [8] was 13.9% (inactive). Besides, the red/green cell ratio (normalised) in assay [9] is 1.4 (inactive). The normalised cell number in [9] (setting [10]) is 0.79; in [9] (setting [11]) it was 1.1.
